The record followed here is PubChem BioAssay (NCI).

The structures appear in SMILES notation. About 83,000 compounds went through this panel and 20% of them were active in at least one assay; those are over-represented in the sample as a whole.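 48-hour exposure, single concentration, 96-well plates; percent growth endpoint where 0 means no net growth. Active: below 10.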 The source made the active and inactive calls.

This assay concerns SNB-75 CNS. Put plainly: NCI-60 one-dose screen, 48 h (100 = growth as untreated, 0 = no growth, -100 = all killed). As to conditions: 10 µM unless noted. How it is done:
Growth inhibition of the SNB-75 human tumor cell line is measured as a screen for anti-cancer activity. Cells are grown in 96 well plates and exposed to the test compound for 48 hours. Compounds are tested at a single concentration, which is 10^-5 M for most compounds. The reported endpoint is percent growth (GI% or GIPRCNT), where numbers from 0 - 100% represent growth inhibition, and numbers from -100% - 0 represent cell death. For example, a value of 40 represents 60% growth inhibition. A value of 0 means no net growth occurred over the course of the experiment. A value of -40 indicates 40% of cells at the beginning of the experiment died by the end of the experiment. A value of -100 means all cells are dead at the end of the experiment.
NCI-60 Human Tumor Cell Lines Screen was performed using the standard one-dose NCI protocol, which is described in more detail at https://dtp.cancer.gov/discovery_development/nci-60/default.htm.
Compounds with GIPRCNT values below 10 were considered active. Activity score was based on GIPRCNT using the following formula: […]
Score is 0 for GIPRCNT values of 100 or above, 50 for GIPRCNT values of 0, and 100 for GIPRCNT values of -100.
For `O=Cc1ccc(O)c(O)c1`, the growth is 87.2% (inactive).
The result for `CN1CCCN(C(c2ccccc2)c2ccc(Br)cc2)CC1` (stereo not given) reads 38.5% (inactive); that for `Cc1ccc(C)c(CN(C)C)c1O`, 84.2% (inactive).
Consider `C[n+]1c(/C=C\C=C\N2CCCCC2)sc2ccccc21`, for which the growth was 14.4% (inactive).
Turning to `S=CN1CCCCC1`, the growth was 93.2% (inactive).
With `C=C1CC2(OC1=O)C(=O)N(C)c1ccc(I)cc12` (stereo not given), the growth was 38.4% (inactive).
For `CCOC(=O)/C(O)=C(\C=N\C(=S)Nc1ccc(Cl)c(Cl)c1)C(=O)OCC`, the growth is 82% (inactive).
The result for `COC1OC(C(O)C(O)CO)C(O)C(O)C1O` (stereo not given) reads 95.6% (inactive).
Take `CCOC(=O)c1c[nH][nH]c1=O`: the growth was 118% (inactive).
Consider `Cn1c2ccccc2c2nnc(NCCCCO)nc21`, for which the growth was 56.2% (inactive).
For `CC(=O)N=c1ccc2nc3c(cc(N)c4ccccc43)oc-2c1`, the growth was 34% (inactive).
Turning to `O=C(Nc1ccc([N+](=O)[O-])cc1)C(=O)Nc1ccc([N+](=O)[O-])cc1`, the growth is 116% (inactive).
Regarding `CC(C)(C)[Si](C)(C)OCC1OC(n2cnc3c(N)ncnc32)CC1OS(C)(=O)=O` (stereo not given), the growth was 97.4% (inactive).
Under `C1Cc2onc(-c3noc4c3CCC4)c2C1` stands 116% (inactive); under `O=C1C=CC(=O)C2=C1CCCC2`, 80.2% (inactive); under `CN(CCCN(C)CCC1CCCCC1)CCC1CCCCC1`, -0.933% (active).
Under `CCOC(=O)CNC(=O)Sc1ccc(C(C)(C)C)cc1` stands 75.7% (inactive).
As to `Cc1ccc(NC(=S)N2CCOCC2)cc1C`, the growth was 106% (inactive).
In the case of `O=C(Nc1ccccc1)c1ccco1`, the growth is 87% (inactive).
In the case of `Cc1cc2nc(C)c(C)nc2cc1C`, the growth was 99.4% (inactive).
Turning to `COC(=O)C1=C(C)C(=O)CC1`, the growth is 94.4% (inactive).
The result for `c1ccc2[nH]c(Cc3nc4ccccc4[nH]3)nc2c1` reads 94.9% (inactive).
For `CC(=O)NC(CCC(=O)c1ccccc1)C(=O)O` (stereo not given), the growth was 90% (inactive).
The result for `Cc1ccc(S(=O)(=O)CCCl)cc1` reads 94.7% (inactive).
For `CC1CCC(C)(C)c2ccccc21` (stereo not given), the growth is 82.9% (inactive).
`COc1ccc(C2CCCCC2=O)cc1` (stereo not given): the growth was 101% (inactive).
As for `CCCCCC#CC(=O)O`, the growth is 99.7% (inactive).
As for `C=COC(=O)C(C)(C)C`, the growth is 90.4% (inactive).
As for `CCOC(=O)c1cc(Cl)c(O)c(Cl)c1`, the growth is 103% (inactive).
The result for `COc1ccc(C(=O)/C(=N/Nc2ccccc2)c2ccc(OC)cc2)cc1` reads 97.1% (inactive).
Consider `Nc1c(O)c(S(=O)(=O)O)c(O)c2c1C(=O)c1ccccc1C2=O`, for which the growth was 24.7% (inactive).
Under `CC(C)(C)NCCC(O)c1cc(C(F)(F)F)nc2c(C(F)(F)F)cccc12` (stereo not given) stands 78.2% (inactive).
In the case of `OCc1cccnc1`, the growth is 102% (inactive).
Turning to `Cc1cccc(-[n+]2noc(N)n2)c1`, the growth is 82.1% (inactive).
Under `COc1cc2c(c(OC)c1OC)-c1ccc(SC)c(=O)cc1[C@@H](NC1OC(CO)C(O)C(O)C1O)CC2` (stereo not given in full) stands 24.9% (inactive); under `OCC1CCC(O)C(CO)N1` (stereo not given), 70.2% (inactive).
As for `COc1cc(N)c2ncccc2c1Cl`, the growth is 99.8% (inactive).
Under `COc1ccc2c(ccc[n+]2C)c1` stands 78.3% (inactive).
Turning to `O=C1NCC2CCCC1C2` (stereo not given), the growth was 77.2% (inactive).
Turning to `CS(=O)(=O)c1ccc(/C=C\C(=O)O)cc1`, the growth is 80.2% (inactive).
